The values that follow come from PubChem BioAssay.

Experiment [1] addresses Regulator of G-protein signaling 16 (Homo sapiens) (UniProt O15492). Description: modulators of RGS–Galpha-o binding, primary screen, biochemical, multiplexed beads, flow cytometry, RGS4/7/8/16/19 (AID 1504).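 Further: fluorescently labeled Galpha-o bound to GDP with aluminium fluoride binding biotinylated RGS beads.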 Particulars: multiplexed bead flow cytometry, measured here: RGS16 interaction, at 10 µM. A general note: In flow cytometry, cells or beads pass a laser one at a time.

Experiment [2] addresses Regulator of G-protein signaling 19 (Homo sapiens) (UniProt P49795). The experiment is described as above. Particulars: multiplexed bead flow cytometry, measured here: RGS19 interaction, at 10 µM.
In experiment [3] the target is Regulator of G-protein signaling 7 (Homo sapiens) (UniProt P49802). Described as above. Particulars: multiplexed bead flow cytometry, measured here: RGS7 interaction, at 10 µM.
In experiment [4] the target is Regulator of G-protein signaling 8 (Homo sapiens) (UniProt P57771). The description is as above. The conditions noted are these: multiplexed bead flow cytometry, measured here: RGS8 interaction, at 10 µM.
Experiment [5] can be described thus: disruption of biotin probe capture by avidin, counter-screen for RGS protein interaction modulators, biochemical, flow cytometry, bead-based (AID 1783;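 active means inhibition above 50%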;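 further: median green fluorescence of gated singlet beads compared with DMSO control wells; 0% = DMSO wells and 100% = complete loss of bead fluorescence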). The conditions noted are these: streptavidin beads, fluorescein-biotin binding; at 10 µM, stronger effect = higher value.
For experiment [6], the target named is Guanine nucleotide-binding protein G(o) subunit alpha (Homo sapiens) (UniProt P09471). Description: RGS8-Galphao binding modulators, confirmation, biochemical, multiplexed bead flow cytometry, single concentration (AID 1836; in the data active means binding response below about 72% or above about 130%; inactive means in between;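 further: Galphao activated as GDP AlF4 complex before binding bead RGS8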). The conditions noted are these: bead-based flow cytometry RGS8-Galphao binding, fluorescence; at 10 µM; actives lie on both sides.
For experiment [7] the target is unchanged. In words: RGS7-Galphao binding modulators, confirmation, biochemical, multiplexed bead flow cytometry, single concentration (AID 1837).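 Further: fluorescent Galphao activated with GDP and aluminum fluoride binding bead-coupled RGS7.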 The conditions noted are these: bead-based flow cytometry RGS7-Galphao binding; at 10 µM; actives lie on both sides.
The target in experiment [8] is Regulator of G-protein signaling 16 (Homo sapiens) + Guanine nucleotide-binding protein G(o) subunit alpha (Homo sapiens) (UniProt O15492+P09471). Description: modulators of RGS16-Galphao protein binding, confirmation, biochemical, single concentration, multiplexed bead flow cytometry (AID 1838; in the data active means response below about 74% or above about 130%; inactive means in between;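 further: Galphao activated as the GDP aluminium fluoride complex binding bead-coupled RGS16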). The conditions noted are these: bead-based flow cytometry, at 10 µM, actives lie on both sides.

Experiment [9] addresses Guanine nucleotide-binding protein G(o) subunit alpha (Homo sapiens) (UniProt P09471). In words: modulators of RGS4-Galphao protein binding, confirmation, biochemical, single concentration, multiplexed bead flow cytometry (AID 1840; in the data active means binding response below about 74% or above about 130%; inactive means in between). Particulars: at 10 µM, actives lie on both sides.
Experiment [10] addresses Guanine nucleotide-binding protein G(o) subunit alpha (Homo sapiens) + Regulator of G-protein signaling 19 (Homo sapiens) (UniProt P09471+P49795). Description: regulators of RGS19-Galphao binding, confirmation, biochemical, single point, multiplexed bead flow cytometry (AID 1841; in the data active means response below about 50% or above about 160%; inactive means in between;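 further: 100% = no compound control and 0% = blank background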). The conditions noted are these: bead-based flow cytometry RGS19-Galphao binding; at 10 µM; actives lie on both sides.

Some of the results follow. Activity calls are given as the source filed them. Unless noted, no stated cut-off is given here; in the data, active means response below about 75% or above about 130%; inactive means in between.

Guanine nucleotide-binding protein G(o) subunit alpha (Homo sapiens), sequence (P09471 whole entry, looked up): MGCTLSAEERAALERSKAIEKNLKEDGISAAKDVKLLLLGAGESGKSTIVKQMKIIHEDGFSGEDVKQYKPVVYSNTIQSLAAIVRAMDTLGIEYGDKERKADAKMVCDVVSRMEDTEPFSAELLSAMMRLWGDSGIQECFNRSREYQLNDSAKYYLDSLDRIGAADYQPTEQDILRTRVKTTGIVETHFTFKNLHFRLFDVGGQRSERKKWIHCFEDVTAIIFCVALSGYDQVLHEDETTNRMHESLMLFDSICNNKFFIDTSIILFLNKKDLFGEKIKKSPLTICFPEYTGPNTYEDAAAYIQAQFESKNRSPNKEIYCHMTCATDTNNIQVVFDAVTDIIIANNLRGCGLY
Guanine nucleotide-binding protein G(o) subunit alpha (Homo sapiens) + Regulator of G-protein signaling 19 (Homo sapiens), sequence (P09471 whole entry, looked up): as above
Guanine nucleotide-binding protein G(o) subunit alpha (Homo sapiens) + Regulator of G-protein signaling 19 (Homo sapiens), sequence (P49795 whole entry, looked up): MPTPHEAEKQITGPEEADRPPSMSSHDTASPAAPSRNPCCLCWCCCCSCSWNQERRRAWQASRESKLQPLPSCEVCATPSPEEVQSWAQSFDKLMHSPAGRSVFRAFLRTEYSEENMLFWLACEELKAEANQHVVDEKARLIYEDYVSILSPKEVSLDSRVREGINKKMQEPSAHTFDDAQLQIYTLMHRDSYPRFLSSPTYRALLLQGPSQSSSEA
Regulator of G-protein signaling 16 (Homo sapiens) + Guanine nucleotide-binding protein G(o) subunit alpha (Homo sapiens), sequence (O15492 whole entry, looked up): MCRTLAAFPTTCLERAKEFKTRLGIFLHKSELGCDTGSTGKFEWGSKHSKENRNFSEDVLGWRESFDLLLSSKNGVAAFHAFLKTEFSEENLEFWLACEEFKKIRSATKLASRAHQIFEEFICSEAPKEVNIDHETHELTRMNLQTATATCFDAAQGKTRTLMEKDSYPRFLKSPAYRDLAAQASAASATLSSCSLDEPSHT
Regulator of G-protein signaling 16 (Homo sapiens) + Guanine nucleotide-binding protein G(o) subunit alpha (Homo sapiens), sequence (P09471 whole entry, looked up): as the sequence (P09471 whole entry, looked up) above

For the molecule `C/C(=C/C(=O)N1CCN(C)CC1)C(=O)O`, the RGS16–Galpha-o binding response in experiment [1] is 234%. Further, in experiment [2], the RGS19–Galpha-o binding response is -6.25%. Moreover, the RGS7–Galpha-o binding response in experiment [3] is 105%. The RGS8–Galpha-o binding response in [4] came to 125%. For the same molecule, in [5], the inhibition is 0.5% (inactive). In addition, the binding response (% of control) was 104% (inactive) in experiment [6] and 102% (inactive) in experiment [9]. The response (percent of control binding) was 98.7% (inactive) in [7] and 102% (inactive) in [10]. In addition, in [8], the response (% of control binding) was 105% (inactive).

On to `O=C1CCC(=O)N(O)CCCCCNC(=O)CCC(=O)N(O)CCCCCNC(=O)CCC(=O)N(O)CCCCCN1`, for which, in experiment [1], the RGS16–Galpha-o binding response came out at 40.8%. Besides, the RGS19–Galpha-o binding response in experiment [2] came out at 4280%. For the same molecule, the RGS7–Galpha-o binding response in experiment [3] was -117%. Further, the RGS8–Galpha-o binding response in experiment [4] worked out at 55.9%. Moreover, in experiment [5], the inhibition was -0.3% (inactive). The binding response (% of control) was 53.5% (active) in [6] and 61.5% (active) in experiment [9]. The response (percent of control binding) in experiment [7] is 59.4% (active); in experiment [10] it was 62.2% (inactive). The response (% of control binding) in experiment [8] is 45.6% (active).

On to `COc1cc(C(=O)Nc2cc(C(F)(F)F)ccc2N2CCOCC2)ccc1O`, for which the RGS16–Galpha-o binding response in experiment [1] stood at 9.57%. The RGS19–Galpha-o binding response in experiment [2] was 135%. In experiment [3], the RGS7–Galpha-o binding response is 84.8%. In experiment [4], this molecule yielded an RGS8–Galpha-o binding response of 70.4%. The inhibition in experiment [5] is 0.3% (inactive). The figures for the binding response (% of control) in experiment [6] and in experiment [9] were 104% (inactive) and 97.9% (inactive), respectively. Further, the response (percent of control binding) is 102% (inactive) in experiment [7] and 86.5% (inactive) in experiment [10]. Further, in experiment [8], the response (% of control binding) is 98.8% (inactive).

Molecule `CCC(=O)Nc1c(S(=O)(=O)c2ccccc2)c2nc3ccccc3nc2n1Cc1ccccc1` registered an RGS16–Galpha-o binding response in experiment [1] of 13.9%. Moreover, the RGS19–Galpha-o binding response in experiment [2] was determined as 285%. In experiment [3], the RGS7–Galpha-o binding response stood at 87.2%. In experiment [4], this molecule yielded an RGS8–Galpha-o binding response of 70.1%. Further, the inhibition in [5] is -0.3% (inactive). Further, the binding response (% of control) in [6] and in [9] was 103% (inactive) throughout. Further, the response (percent of control binding) in [7] was 99.2% (inactive); in experiment [10], 101% (inactive). In experiment [8], the response (% of control binding) is 104% (inactive).

For the molecule `Cc1ccccc1CS(=O)(=O)CC1(O)CCN(C(=O)c2cccc(C(F)(F)F)c2)CC1`, the RGS16–Galpha-o binding response in experiment [1] was 106%. Also, the RGS19–Galpha-o binding response in [2] was found to be 115%. In addition, the RGS7–Galpha-o binding response in [3] came out at 157%. The molecule also returned an RGS8–Galpha-o binding response in [4] of 100%. For the same molecule, the inhibition in experiment [5] is 2.5% (inactive). For the same molecule, the binding response (% of control) was 104% (inactive) in experiment [6] and 105% (inactive) in experiment [9]. For the same molecule, the values for the response (percent of control binding) in experiment [7] and in [10] were 105% (inactive) and 78.9% (inactive), respectively. The response (% of control binding) in experiment [8] was 102% (inactive).

`O=c1[nH]c2ccccc2s1` registered an RGS16–Galpha-o binding response in experiment [1] of 23%. The RGS19–Galpha-o binding response in [2] worked out at 148%. Further, the RGS7–Galpha-o binding response in [3] was 88.2%. In experiment [4], the RGS8–Galpha-o binding response is 79%. Also, the inhibition in [5] was -0.3% (inactive). The binding response (% of control) in [6] was 103% (inactive); in experiment [9], 102% (inactive). The values for the response (percent of control binding) in [7] and in experiment [10] were 102% (inactive) and 99.2% (inactive), respectively. For the same molecule, the response (% of control binding) in experiment [8] was 101% (inactive).

Consider `COc1ccc(-c2nn(-c3ccccc3)cc2C(=O)Nc2nccs2)cc1OC`, for which the RGS16–Galpha-o binding response in experiment [1] was 24.6%. In [2], the RGS19–Galpha-o binding response was 172%. In experiment [3], the RGS7–Galpha-o binding response turned out to be 102%. The same molecule showed an RGS8–Galpha-o binding response in experiment [4] of 75%. For the same molecule, the inhibition in experiment [5] was -2.4% (inactive). The binding response (% of control) in [6] is 102% (inactive); in [9], 101% (inactive). Besides, the response (percent of control binding) in experiment [7] was 99.8% (inactive); in [10], 112% (inactive). In [8], the response (% of control binding) is 103% (inactive).

Turning to `COc1ccc(CCC(=O)OCC(=O)Nc2ccc(C)c(S(=O)(=O)N(C)C)c2)cc1`, in experiment [1], the RGS16–Galpha-o binding response stood at 69.9%. In addition, the RGS19–Galpha-o binding response in experiment [2] is -376%. In addition, in [3], the RGS7–Galpha-o binding response was found to be 45.2%. The molecule further showed an RGS8–Galpha-o binding response in [4] of 57.7%. In addition, the inhibition in experiment [5] is 2.5% (inactive). The binding response (% of control) in experiment [6] is 104% (inactive); in [9], 103% (inactive). Moreover, the response (percent of control binding) in experiment [7] is 104% (inactive); in [10] it was 100% (inactive). The response (% of control binding) in [8] was 104% (inactive).

Molecule `Cc1ccc(OCC(O)CN2CCN(CC(O)COc3ccc(C)cc3Cl)CC2)c(Cl)c1` (centres undefined) registered an RGS16–Galpha-o binding response in [1] of 367%. For the same molecule, in experiment [2], the RGS19–Galpha-o binding response turned out to be 114%. The RGS7–Galpha-o binding response in experiment [3] came out at 127%. Further, the RGS8–Galpha-o binding response in experiment [4] stood at 165%.

For orientation: inhibition means the relative decrease from the control value, in per cent.
